Measurements published in PubChem BioAssay (NCI).
This is part of a sample that, as a whole, favours compounds with a hit. Of some 83,000 tested, about 20% had one in any assay.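 How to read the values: 0–100, growth inhibition (40 = 60% inhibited); 0, no net growth; -100 to 0, cell death (-40 = 40% of starting cells died; -100 = all dead).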 Unmarked numbers belong to inactive results. Activity calls are given as the source filed them. The calls were made as follows: active = growth percent below 10; inactive = the rest.

What was measured:
Assay in all cases: NCI-60 one-dose screen, 48 h (100 = growth as untreated, 0 = no growth, -100 = all killed)
Conditions in all cases: 10 µM unless noted
NCI-H23 lung = system: NCI-H23 lung
NCI-H226 lung = system: NCI-H226 lung
NCI-H322M lung = system: NCI-H322M lung
HOP-62 NSCLC = system: HOP-62 NSCLC
NCI-H460 lung = system: NCI-H460 lung
HOP-92 NSCLC = system: HOP-92 NSCLC
NCI-H522 lung = system: NCI-H522 lung
A549/ATCC NSCLC = system: A549/ATCC NSCLC
786-0 renal = system: 786-0 renal
COLO 205 colon = system: COLO 205 colon
DU-145 prostate = system: DU-145 prostate
K-562 leukemia = system: K-562 leukemia
MALME-3M melanoma = system: MALME-3M melanoma
MDA-MB-231 breast = system: MDA-MB-231 breast
RXF 393 renal = system: RXF 393 renal
SF-268 CNS = system: SF-268 CNS
SF-295 CNS = system: SF-295 CNS
SF-539 CNS = system: SF-539 CNS
UACC-257 melanoma = system: UACC-257 melanoma
M14 melanoma = system: M14 melanoma

| Compound | growth (NCI-H23 lung) | growth (NCI-H226 lung) | growth (NCI-H322M lung) | growth (HOP-62 NSCLC) | growth (NCI-H460 lung) | growth (HOP-92 NSCLC) | growth (NCI-H522 lung) | growth (A549/ATCC NSCLC) | growth (786-0 renal) | growth (COLO 205 colon) | growth (DU-145 prostate) | growth (K-562 leukemia) | growth (MALME-3M melanoma) | growth (MDA-MB-231 breast) | growth (RXF 393 renal) | growth (SF-268 CNS) | growth (SF-295 CNS) | growth (SF-539 CNS) | growth (UACC-257 melanoma) | growth (M14 melanoma) |
| --- | --- | --- | --- | --- | --- | --- | --- | --- | --- | --- | --- | --- | --- | --- | --- | --- | --- | --- | --- | --- |
| CC1=C(C(=O)/C=C/c2c[nH]c3ccccc23)C(c2ccccc2)NC(=S)N1 (stereo not given) | 94.5% | 80.4% | 101% | 97.9% | 99.6% | 90.1% | 89% | 106% | 102% | 121% | 113% | 90.1% | 97.7% | 85.3% | 105% | 92.7% | 97.6% | 98.2% | 102% | 94.4% |
| COC(=O)C1=C(C(=O)ON)[C@@H]2C=C[C@@]1([C@@H](Cc1ccccc1)Nc1ccccc1)O2 | 90.6% | 105% | 99.5% | 102% | 107% | 63.1% | -74.7% (active) | 92.9% | 101% | -67% (active) | 80% | -9.92% (active) | -68.8% (active) | 106% | 91.1% | 93.9% | 105% | 93.8% | 94.8% | 95.3% |
| Cc1nc(N)nc(N[C@@H](C)c2nc3cccc(NCc4ccc(C(=O)NO)cc4)c3c(=O)n2-c2ccccc2)n1 | 63.9% | 81% | 80.1% | 75.1% | 76.3% | 50.1% | 35.3% | 90.5% | 93.9% | 47.3% | 86.9% | 47.8% | 37.7% | 81% | 65% | 87.1% | 104% | 75.9% | 58.3% | 73.7% |
| CC(=O)Nc1ccc(-n2cnc3cc(-c4ccc(OCCN5CCCCC5)cc4)ccc32)cc1 | 73.2% | 74.1% | 104% | 82.5% | 4.54% (active) | 105% | 91.9% | -3.26% (active) | -40.9% (active) | 107% | 89.3% | 1.57% (active) | 77.5% | 76.1% | 80.4% | 84.1% | 96.7% | 14.4% | 108% | 47.1% |
| Cc1ccc(/C=C(/C#N)n2nnc3cccc(F)c32)cc1 | 4.73% (active) | 23% | 16.3% | 21.8% | -34.8% (active) | -6.05% (active) | 11.6% | 11.5% | 1.78% (active) | -19.5% (active) | -24.9% (active) | 6.48% (active) | 36.3% | -38.5% (active) | -51.4% (active) | 21.2% | 16.2% | -48.1% (active) | 52.8% | -13.6% (active) |
| C[C@H]1[C@H](C)CC[C@]2(C(=O)NCC#CCN3CCN(C)CC3)CC[C@]3(C)C(=CC[C@@H]4[C@@]5(C)Cc6c([nH]c7ccccc67)C(C)(C)[C@@H]5CC[C@]43C)[C@H]12 | 100% | 100% | 92.8% | 93.1% | 3.53% (active) | 63.8% | 82.6% | 69.7% | 66.9% | 53.1% | 73.1% | 1.37% (active) | 61.6% | 63.8% | 84.9% | 82.5% | 106% | 84.8% | 97% | 71.3% |
| COc1cc2c(=O)n(CCN(C)C)c3c4cc5c(cc4ccc3c2cc1OC)OCO5 | -20.7% (active) | -97.6% (active) | -15.7% (active) | -5.77% (active) | -31.6% (active) | -9.74% (active) | -37.9% (active) | -84.9% (active) | -58.7% (active) | -56.3% (active) | 3.59% (active) | 12.1% | -63.6% (active) | -21.6% (active) | -84.6% (active) | 0.0226% (active) | 3.79% (active) | -39.9% (active) | -33.4% (active) | -56.7% (active) |
| O=C1Nc2cc(-c3ccc(NS(=O)(=O)c4ccccc4)cc3)ccc2/C1=C/c1ccc[nH]1 | 29.9% | 65.9% | 49.6% | 106% | 11.4% | 95.7% | 76.4% | 86.6% | 108% | 125% | 31.8% | 61% | 85.5% | 62.9% | 104% | 92.1% | 98.7% | 76.2% | 110% | 90.1% |
